# Assay results: PubChem BioAssay
# A number with no mark means an inactive call. How the calls were made is not given here.
# Assay: blockers of DNA damage checkpoint Chk1 activation – imaging, HeLa, hydroxyurea, phospho-Chk1 antibody, percent positive cells, primary screen (AID 1186)
# Conditions: hydroxyurea-induced phospho-Chk1 immunofluorescence imaging, higher = more signal
row,Compound,z-score
1,O=C1OCC=C[C@H]2OC34C=CCN(c5ccc6ccccc6c5)C(=O)[C@H]3N(CCCO)C(=O)[C@@H]4[C@@H]12 (stereo partly drawn),-0.114
2,COCCOC(=O)N1C(=O)[C@@]2(c3cc(C#CCNC(N)=O)ccc31)[C@H](C(=O)N1CCc3cc(OC)c(OC)cc3C1)[C@H]1C(=O)O[C@H](c3ccccc3)[C@H](c3ccccc3)N1[C@@H]2c1ccc(OCCO)cc1,-0.184
3,O=C(OCCF)C1=CCC(c2cccc(Cl)c2)O1 (stereo not drawn),0.0006
4,CCC[C@@H]1C=C(C(=O)O)[C@H](c2ccc(C)cc2)N1S(=O)(=O)c1ccc(C)cc1,0.941
5,COc1ccc(C#Cc2ccc3c(c2)[C@]2(C(=O)N3)[C@H](C(=O)NC[C@H](O)c3ccccc3)[C@H]3C(=O)O[C@H](c4ccccc4)[C@H](c4ccccc4)N3[C@@H]2c2ccccc2OCCO)cc1,-0.166
6,CC1=C2[C@@H](CCc3ccccc3)OB(O)C[C@@H]2n2c(=O)n(-c3ccccc3)c(=O)n2C1,-0.0397
7,CCOC(=O)C1=C[C@@H](CC)N(S(=O)(=O)c2ccc(C)cc2)[C@H]1c1ccccc1,0.553
8,COc1cc(C(O)C2C=CC3C(=O)N(c4ccccc4)C(=O)C3N2Nc2ccc(C#N)cc2)cc(OC)c1OC (stereo not drawn),0.859
9,COc1ccc(C#Cc2ccc3c(c2)[C@]2(C(=O)N3)[C@H](c3ccc(O)cc3)N3[C@H](c4ccccc4)[C@H](c4ccccc4)OC(=O)[C@H]3[C@@H]2C(=O)NC[C@H](O)c2ccccc2)cc1,0.0646
10,COc1ccc(C#Cc2ccc3c(c2)[C@]2(C(=O)N3)[C@H](C(=O)NC[C@H](O)c3ccccc3)[C@H]3C(=O)O[C@H](c4ccccc4)[C@H](c4ccccc4)N3[C@@H]2c2ccc(OCCO)cc2)cc1,0.63
11,C=CCC(OC(C)=O)[C@@H]1[C@@H](N(Cc2cccc3ccccc23)C(=O)c2cccc3ccccc23)c2cc(OCCCO)ccc2N1C(=O)c1ccc2ccccc2n1 (stereo partly drawn),0.316
12,COC(=O)[C@@]1(Cc2ccccc2)[C@H]2c3cc(C(=O)N4CCCC4)n(Cc4ccc(C)o4)c3C[C@H]2CN1C(=O)c1ccccc1,0.56
13,CC(C)CNC(=O)[C@@H]1c2ccccc2C(=O)N(Cc2cc(C(F)(F)F)cc(C(F)(F)F)c2)[C@H]1c1ccc(CO)cc1,-0.236
14,COC(=O)[C@@]1(Cc2ccc(OC)cc2)[C@H]2c3cc(C(=O)N(C)C)n(Cc4c(OC)[nH]cc(C)c4=O)c3C[C@H]2CN1C(=O)c1ccccc1,0.324
15,O=C1O[C@@H](c2ccccc2)[C@@H](c2ccccc2)N2[C@@H](c3ccc(OCCO)cc3)[C@]3(C(=O)Nc4ccc(C#CC5=CCCCC5)cc43)[C@@H](C(=O)O)[C@H]12,0.419
16,C=C[C@@H](COC(C)=O)N(Cc1ccccc1[N+](=O)[O-])S(=O)(=O)c1ccc(Br)cc1,-0.472
17,COC(=O)[C@@]1(Cc2ccc(OC)cc2)[C@H]2c3cc(C(=O)N4CCCC4)n(CCc4c[nH]c5cc(F)ccc45)c3C[C@H]2CN1C(=O)c1ccccc1,0.527
18,COC(=O)c1ccc(C(O)C2C=CC3C(=O)N(c4ccccc4)C(=O)C3N2Nc2ccc(C#N)cc2)o1 (stereo not drawn),-0.645
19,COc1c(C)cc(-c2cc3c(c(-c4ccc(Oc5ccccc5)cc4)n2)[Si](C(C)C)(C(C)C)OC3)cc1C,0.621
20,COC(=O)[C@@]1(Cc2ccc(F)cc2)[C@H]2c3cc(C(=O)N(C)C)n(CCc4ccccn4)c3C[C@H]2CN1C(=O)c1ccccc1,-0.0308
21,COCC(=C=CC[C@H](O)c1ccc(OCCO)cc1)C[C@H](O)c1cc(Cl)cc(Cl)c1O,-0.559
22,CC(C)(C)OC(=O)CC[C@]1(C(=O)N2CCCCC2)N=C(c2ccc(OCCCO)cc2)O[C@H]1c1ccccc1N=[N+]=[N-],-0.0036
23,CC(C)C(O)C1C=CC2C(=O)N(c3ccccc3)C(=O)C2N1Nc1ccc(C#N)cc1 (stereo not drawn),-0.877

# Assay: blockers of DNA damage checkpoint Chk1 activation – imaging, HeLa, hydroxyurea, phospho-Chk1 nuclear intensity, primary screen (AID 1187); further: test concentration not given here
# Conditions: hydroxyurea-induced phospho-Chk1 immunofluorescence imaging, higher = more signal
row,Compound,z-score
1,C=C[C@H](COC(C)=O)N(Cc1ccc(OC(C)=O)c(OC)c1)S(=O)(=O)c1ccc(Br)cc1,-0.314
2,CCCC[C@H]1OB(O)C[C@H]2C1=C(C)C[C@H]1C(=O)N(Cc3ccccc3)C(=O)[C@H]12,-0.379
3,C=C[C@@H](COC(C)=O)N(Cc1ccc([N+](=O)[O-])cc1)S(=O)(=O)c1ccc(Br)cc1,-0.411
4,Cc1ccc(S[C@]2(C(=O)NCC(C)C)CC(=O)N(Cc3ccccc3Cl)[C@@H]2c2ccc(CO)cc2)cc1,0.658
5,COCCOC(=O)N1C(=O)[C@@]2(c3cc(C#CCCO)ccc31)[C@H](c1ccccc1OCCO)N1[C@H](c3ccccc3)[C@H](c3ccccc3)OC(=O)[C@H]1[C@@H]2C(=O)N1CCN(c2ncccn2)CC1,-0.157
6,COCCCNC(=O)[C@@]1(c2ccc([N+](=O)[O-])cc2)CC(=O)N(CC23CC4CC(CC(C4)C2)C3)[C@@H]1c1ccc(CO)cc1,-0.404
7,Cc1cc(C)c(C(O)C2C=CC3C(=O)N(C)C(=O)C3N2Nc2ccccc2)c(C)c1 (stereo not drawn),-0.137
8,CCCNC(=O)[C@@H]1c2ccccc2C(=O)N(Cc2ccccc2)[C@H]1c1ccc(CO)cc1,-0.142
9,COc1ccc([Si](C)(C)[C@H]2[C@H](CC(=O)N(CCO)Cc3ccccc3)O[C@@]3(C(=O)N(Cc4cccc(N5CCC5=O)c4)c4ccccc43)[C@@H]2C)cc1,-1.2
10,COc1ccc([Si](C)(C)[C@@H]2[C@@H](CCn3cc([C@H](O)c4ccccc4)nn3)O[C@]3(C(=O)N(Cc4ccc(N5C(=O)c6cccc7cccc5c67)cc4)c4ccccc43)[C@H]2C)cc1,-0.524
11,CCN(CC)c1ccc(N2CC=CC34O[C@@H]5C=CCCOC(=O)C5[C@H]3C(=O)N(CCCCCO)[C@@H]4C2=O)cc1 (stereo partly drawn),0.711
12,COCCOC(=O)N1C(=O)[C@@]2(c3cc(C#CCC(C(=O)OC)C(=O)OC)ccc31)[C@H](c1ccccc1OCCO)N1[C@H](c3ccccc3)[C@H](c3ccccc3)OC(=O)[C@H]1[C@@H]2C(N)=O,-0.0971
13,COc1ccc(C(O)C2C=CC3C(=O)N(c4ccccc4)C(=O)C3N2Nc2ccc([N+](=O)[O-])cc2)cc1OCc1ccccc1 (stereo not drawn),-1.67
14,O=C1OCC=C[C@H]2OC34C=CCN(c5ccc6ccccc6c5)C(=O)[C@H]3N(CCCO)C(=O)[C@@H]4[C@@H]12 (stereo partly drawn),-0.226
15,COCCOC(=O)N1C(=O)[C@@]2(c3cc(C#CCNC(N)=O)ccc31)[C@H](C(=O)N1CCc3cc(OC)c(OC)cc3C1)[C@H]1C(=O)O[C@H](c3ccccc3)[C@H](c3ccccc3)N1[C@@H]2c1ccc(OCCO)cc1,-0.0927
16,O=C(OCCF)C1=CCC(c2cccc(Cl)c2)O1 (stereo not drawn),0.215
17,CCC[C@@H]1C=C(C(=O)O)[C@H](c2ccc(C)cc2)N1S(=O)(=O)c1ccc(C)cc1,1.34
18,COc1ccc(C#Cc2ccc3c(c2)[C@]2(C(=O)N3)[C@H](C(=O)NC[C@H](O)c3ccccc3)[C@H]3C(=O)O[C@H](c4ccccc4)[C@H](c4ccccc4)N3[C@@H]2c2ccccc2OCCO)cc1,-0.118
19,CC1=C2[C@@H](CCc3ccccc3)OB(O)C[C@@H]2n2c(=O)n(-c3ccccc3)c(=O)n2C1,0.208
20,CCOC(=O)C1=C[C@@H](CC)N(S(=O)(=O)c2ccc(C)cc2)[C@H]1c1ccccc1,0.54
21,COc1cc(C(O)C2C=CC3C(=O)N(c4ccccc4)C(=O)C3N2Nc2ccc(C#N)cc2)cc(OC)c1OC (stereo not drawn),0.668
22,COc1ccc(C#Cc2ccc3c(c2)[C@]2(C(=O)N3)[C@H](c3ccc(O)cc3)N3[C@H](c4ccccc4)[C@H](c4ccccc4)OC(=O)[C@H]3[C@@H]2C(=O)NC[C@H](O)c2ccccc2)cc1,0.385
23,COc1ccc(C#Cc2ccc3c(c2)[C@]2(C(=O)N3)[C@H](C(=O)NC[C@H](O)c3ccccc3)[C@H]3C(=O)O[C@H](c4ccccc4)[C@H](c4ccccc4)N3[C@@H]2c2ccc(OCCO)cc2)cc1,0.886
24,C=CCC(OC(C)=O)[C@@H]1[C@@H](N(Cc2cccc3ccccc23)C(=O)c2cccc3ccccc23)c2cc(OCCCO)ccc2N1C(=O)c1ccc2ccccc2n1 (stereo partly drawn),0.545
25,COC(=O)[C@@]1(Cc2ccccc2)[C@H]2c3cc(C(=O)N4CCCC4)n(Cc4ccc(C)o4)c3C[C@H]2CN1C(=O)c1ccccc1,0.421
26,CC(C)CNC(=O)[C@@H]1c2ccccc2C(=O)N(Cc2cc(C(F)(F)F)cc(C(F)(F)F)c2)[C@H]1c1ccc(CO)cc1,0.21
27,COC(=O)[C@@]1(Cc2ccc(OC)cc2)[C@H]2c3cc(C(=O)N(C)C)n(Cc4c(OC)[nH]cc(C)c4=O)c3C[C@H]2CN1C(=O)c1ccccc1,-0.208
28,O=C1O[C@@H](c2ccccc2)[C@@H](c2ccccc2)N2[C@@H](c3ccc(OCCO)cc3)[C@]3(C(=O)Nc4ccc(C#CC5=CCCCC5)cc43)[C@@H](C(=O)O)[C@H]12,0.542
29,C=C[C@@H](COC(C)=O)N(Cc1ccccc1[N+](=O)[O-])S(=O)(=O)c1ccc(Br)cc1,-0.567
30,COC(=O)[C@@]1(Cc2ccc(OC)cc2)[C@H]2c3cc(C(=O)N4CCCC4)n(CCc4c[nH]c5cc(F)ccc45)c3C[C@H]2CN1C(=O)c1ccccc1,0.598
